Screens (PubChem BioAssay)
Sfp inh: Sfp phosphopantetheinyl transferase inhibition; Q9F4F7; Biochemical Sfp PPTase activity, qHTS; Potency, µM, without a hit: largest response in the series, negative = inhibition, hits mostly inhibitors; hit rate 3.5% among 310,000;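 also: the enzyme is Sfp with the accession as filed and its product quenches rhodamine fluorescence; 0% = enzyme reaction without inhibitor and -100% = no enzyme wells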
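After 15 min at room temperature with compound, 15 nM Sfp received 5 uM rhodamine-CoA plus 12.5 uM BHQ-2-ybbR (50 mM Hepes pH 7.6, 10 mM MgCl2). Rate came from the fluorescence difference over 30 min, ex 525/em 598 nm.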
BAZ2B inh: BAZ2B (human) inhibition; Q9UIF8; AlphaScreen BAZ2B-H3K14Ac peptide displacement; Potency, µM (series often up to 114 µM), for the others: at the highest dose activity change, negative = inhibition, hits mostly inhibitors; hit rate 4.4% among 360,000; AID 504333; also: % is scaled to controls: 0 for no effect and ±100 for the full control effect; nearly all actives have a fitted effect of over 60% in size
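BAZ2B (50 nM) with biotin-H3(5-23)K14Ac peptide (50 nM) in PBS pH 7.4, 0.01% Tween-20, preformed 30 min, then compound 30 min at room temperature; top concentration 110uM. AlphaScreen streptavidin donor/nickel chelate acceptor beads (10 ug/mL final), 20 min dark, signal read.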
HP1b binding inh: HP1-beta chromodomain-methylated histone interaction inhibition. AlphaScreen HP1-beta / biotin-H3K9me3 peptide binding. hit rate 0.56% among 390,000. Potency, µM (titrated, usually from 114 µM), inactives show top-dose activity change, negative = inhibition, actives largely listed as inhibitors; also: nearly all actives have a fitted effect of over 70% in size
Target sequence (P83916 whole entry, looked up): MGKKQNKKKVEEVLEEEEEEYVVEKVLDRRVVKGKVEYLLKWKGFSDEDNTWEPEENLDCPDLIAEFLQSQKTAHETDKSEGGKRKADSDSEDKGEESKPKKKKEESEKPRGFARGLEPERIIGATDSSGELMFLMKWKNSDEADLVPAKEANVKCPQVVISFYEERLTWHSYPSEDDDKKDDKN
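Compound inhibition of the preformed complex between 50 nM HP1-beta and 50 nM biotinylated H3K9me3 peptide was read by AlphaScreen. Buffer was PBS pH 7.4 with 0.01% Tween-20. Incubations ran 30 min at room temperature, with 10 ug/mL donor/acceptor beads.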
G9a block: inhibitors of human histone lysine methyltransferase G9a | G9a H3K9 monomethylation, AlphaScreen, 2 h | Potency, µM (series often up to 102 µM), inactives show at the top dose activity, negative = inhibition, usual class: inhibitors | hit rate 8.8% among 350,000 | AID 504332; also: % is scaled to controls: 0 for no effect and ±100 for the full control effect; nearly all actives have a fitted effect of over 75% in size
Target sequence (Q96KQ7 913-1193 limits assumed): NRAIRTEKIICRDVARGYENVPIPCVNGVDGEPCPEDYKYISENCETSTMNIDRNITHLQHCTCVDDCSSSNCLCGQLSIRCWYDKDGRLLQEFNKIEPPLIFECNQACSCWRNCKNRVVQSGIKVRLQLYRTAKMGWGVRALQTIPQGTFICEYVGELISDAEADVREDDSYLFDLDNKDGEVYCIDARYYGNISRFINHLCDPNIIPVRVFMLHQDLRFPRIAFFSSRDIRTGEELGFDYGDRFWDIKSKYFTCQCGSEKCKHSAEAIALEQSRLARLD
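G9a (20 nM) was preincubated 15 min with compound, then reacted 2 h at room temperature with 500 nM biotin-H3K9 peptide and 20 µM SAM. Monomethyl-H3K9 detected by AlphaScreen using anti-H3K9me1 antibody.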
PLK1 PBD inh: inhibitors of human PLK1 polo-box domain binding; P53350; Plk1 PBD binding of FITC phosphopeptide, fluorescence polarization; Potency, µM, without a hit: max response, negative = inhibition, actives largely listed as inhibitors; hit rate 2.8% among 360,000; also: series mostly up to about 57 µM; % is scaled to controls: 0 for no effect and ±100 for the full control effect; nearly all actives have a fitted effect of over 65% in size
JMJD2A Tudor inh: JMJD2A Tudor domain (human) inhibition | O75164 | AlphaScreen JMJD2A-Tudor / H3K4me3 peptide binding | Potency, µM (doses to about 114 µM), for inactives: at the highest dose activity change, negative = inhibition, actives largely listed as inhibitors | hit rate 4.4% among 390,000 | AID 504339; also: % is scaled to controls: 0 for no effect and ±100 for the full control effect; nearly all actives have a fitted effect of over 50% in size
* = called active by the depositor; ? = inconclusive; . = no result given; ! = a repeat was not active; [ ] = dose if it differs, or a comment. Shown are actives, neighbours in structure and some others; about 12% of the full set was active somewhere. Calls follow the shape of the dose curve; as a rule, active = well fitted curve in the direction sought with a large enough effect; inconclusive = small, poorly fitted or top-dose-only effect, or another doubt; inactive = no such curve, though single readings can be large; an effect the other way counts as inactive or inconclusive. Potency is read from the fitted curve at half-maximal effect.

SMILES	Sfp inh	BAZ2B inh	HP1b binding inh	G9a block	PLK1 PBD inh	JMJD2A Tudor inh
O=c1[nH]cc(S(=O)(=O)NCc2ccccc2)c(=O)[nH]1	16%	-1%	32%	-5%[59 µM]	2%	13%
CC(C)N1CCc2c(sc(NC(=O)c3nc4ccccc4s3)c2C(N)=O)C1	-26%	-36%	-1%	45µM*	-19%	?
COc1ccc2cc(C(=O)C3CCCN(C(=O)c4cnn(C(C)C)c4)C3)ccc2c1 (centres undefined)	17%	-22%	4%	2%	24µM*	18µM*
O=C(NCC(c1ccc(Cl)cc1)N1CCCCC1)c1ccc(F)cc1 (centres undefined)	.	4%	40%	3%[59 µM]	.	2%
CCCCNC1=CC(=O)C(NCCCC)=CC1=O	.	.	18µM*	.	-18%	40µM*
CCN1CCN(S(=O)(=O)c2ccc(S(=O)(=O)NC3CC3)cc2)CC1	2%	-14%	27%	50µM*	-1%	-5%
CCOc1ccc(CNC(=O)C2CCN(S(=O)(=O)c3cn(C)cn3)CC2)cc1OC	.	-12%	-13%	?	.	0%
Cc1ccc(S(=O)(=O)Oc2ccc(/C=C3\C(=N)N4N=C(S(C)(=O)=O)SC4=NC3=O)cc2)cc1	-19%	50µM*	-9%[57 µM]	13µM*	15µM*	35µM*
Cn1c(=O)c2c(nc(N3CCOCC3)n2Cc2c(F)cccc2Cl)n(C)c1=O	6%	-3%	28%	10%	0%	-4%
CC(C)(C)c1csc(NNC(=O)c2ccc(Br)cc2)n1	-20%	.	-7%	-34%	-26%	-31%
COc1cccc(N2C(C(C)=O)=NN(c3ccccc3)C2c2ccc(N3CCOCC3)cc2)c1 (centres undefined)	-10%	8%	72%	45%[59 µM]	-16%	-14%[57.1 µM]
COc1ccc(S(=O)(=O)N2CCC(C(=O)N[C@@H](C)C(=O)NCc3cccc(OC)c3)CC2)cc1	7%	0%	45%	43%	-1%	-1%
O=C(CN1CC(=O)Oc2ccccc21)OCC(=O)c1ccc(Br)cc1	.	.	70%	.	-9%	20µM*
COc1ccc(NC(=O)C2CSC3c4ccccc4C(=O)N23)cc1 (centres undefined)	-18%	?	13%	28µM*	-9%	-19%
O=C(CSc1ncccn1)N/N=C/c1cccc(OC2CSC2)c1	2%	?	23%	-26%	-6%	-13%
CN1CCN(C(=S)NC(=O)c2ccco2)CC1	56µM*	?	4%	50µM*	12%	16µM*
Cn1c(N=Nc2ccccc2)nc2ccccc21	?	50µM*	?	?	6%	?
C/C(=N/NC(=O)CNC(=O)c1ccc2c(c1)OCO2)c1ccc2c(c1)CCCC2	-8%	.	2%	-2%	-3%	-4%
Cn1c(SCC(=O)O)nnc1-c1ccc(NC(=O)c2ccc(Cl)c(Cl)c2)cc1	12%	-1%	24%	50µM*	-18%	-8%
O=C(C[n+]1ccccc1)Nc1c(Cl)cc(Cl)cc1Cl	20µM*	35µM*	25%	.	-9%	-8%
COc1ccc(C(C2C(=O)CC(C)(C)CC2=O)C2C(=O)CC(C)(C)CC2=O)cc1	25µM*	-16%	58%	45µM*	9.5µM*	-17%
Cc1no[n+]([O-])c1COc1ccc(/C=C(\C#N)C(N)=O)cc1	-5%	-8%	-11%	?	21µM*	-27%
O=C(Nc1ccc(Br)cc1)c1cccc(N2C(=O)CCC2=O)c1	12%	19%	6%	.	-5%	-16%
O=C(C1CCCCC1)N1CCN(S(=O)(=O)c2ccc(Cl)cc2)CC1	13%	6%	-10%	5%	30µM*	-12%[11.4 µM]
COc1ccc(N(CC(=O)NC(C)c2ccccc2)S(=O)(=O)c2ccc(C)cc2)cc1 (centres undefined)	18%	-1%	37%	-6%	-1%	-5%
SMILES	Sfp inh	BAZ2B inh	HP1b binding inh	G9a block	PLK1 PBD inh	JMJD2A Tudor inh
CN1CCN(C(=O)CCN2C(=O)/C(=C/c3ccc(F)cc3)SC2=S)CC1	-10%	?	-7%	71µM*	-17%	-27%
CCN(CC)CCN(C(=O)c1ccc(Br)s1)c1nc2cc3c(cc2s1)OCO3	7%	.	34%	50µM*	-1%	-23%
Cc1nc2ncccn2c1-c1csc(Nc2ccccc2)n1	56µM*	-37%	-18%	25µM*	-22%	?
COc1cc(/C=C2\C(=O)N(CCC#N)N=C2C)ccc1OCC(=O)Nc1ccccc1	7%	2%	30%	22%[59 µM]	1.3µM*	-6%
COc1ccc(-c2ccc(CN3C(C)C(=O)N(Cc4cn(CCC5OCCO5)nn4)CCS3(=O)=O)cc2)cn1 (centres undefined)	.	.	.	.	-1%	.
O=C(Nc1ccccc1C(=O)N1CCCCC1)c1cccs1	4%	-3%	27%	.	-5%	0%
O=C1CCC(C(=O)N2CCN(c3cnccn3)CC2)CN1CCc1ccccc1 (centres undefined)	.	.	.	.	7%	.
Nc1c(Cl)ncnc1N/N=C/c1ccnc2ccccc12	35µM*	5%	9%	?	-29%	6%[57.1 µM]
Cc1nnc(SCC(=O)NNC(=O)c2ccc(Cl)cc2)s1	16%	-10%	13%	11%[59 µM]	-15%	-10%
CCOc1ccc2cc(C3CC(c4ccco4)=NN3S(C)(=O)=O)c(Cl)nc2c1 (centres undefined)	2%	-30%	-17%	45µM*	-11%	-28%
O=c1[nH]c(=O)c2ncn(C3OC(CO)C(O)C3O)c2[nH]1 (centres undefined)	.	.	23%[57 µM]	.	.	-4%[57.1 µM]
COc1cc(C)c(C)cc1S(=O)(=O)n1c(C)nc2ccccc21	3%	-33%	16%	.	27µM*	?
Cc1cccc(C(=O)NC2(C(F)(F)F)N=C(c3ccccc3)N(C3CCCCC3)C2=O)c1 (centres undefined)	.	-17%	21%	3%[59 µM]	.	-10%
O=C(CSc1nc2c(c(=O)[nH]1)CCCC2)Nc1cccc(O)c1	.	-35%	0%	?	.	-31%
